The source of these data is PubChem BioAssay (Tox21).

Each structure is given as a SMILES string. Results filed as inconclusive are left out. Where a call stands in place of a potency, no number is given. A number with no mark means an inactive call. Active and inactive are the calls of the source. Calls come from the whole dose curve; as a rule, active = well fitted activation curve with a large enough effect in the signal ratio in the repeat runs (not every such curve was filed as active); inconclusive = weak or mixed curves, or effect the other way; inactive = flat fitted curve, though single readings scatter; the % refers to the signal ratio.

Chain of Estrogen receptor beta (Homo sapiens) (Q92731 whole entry, looked up): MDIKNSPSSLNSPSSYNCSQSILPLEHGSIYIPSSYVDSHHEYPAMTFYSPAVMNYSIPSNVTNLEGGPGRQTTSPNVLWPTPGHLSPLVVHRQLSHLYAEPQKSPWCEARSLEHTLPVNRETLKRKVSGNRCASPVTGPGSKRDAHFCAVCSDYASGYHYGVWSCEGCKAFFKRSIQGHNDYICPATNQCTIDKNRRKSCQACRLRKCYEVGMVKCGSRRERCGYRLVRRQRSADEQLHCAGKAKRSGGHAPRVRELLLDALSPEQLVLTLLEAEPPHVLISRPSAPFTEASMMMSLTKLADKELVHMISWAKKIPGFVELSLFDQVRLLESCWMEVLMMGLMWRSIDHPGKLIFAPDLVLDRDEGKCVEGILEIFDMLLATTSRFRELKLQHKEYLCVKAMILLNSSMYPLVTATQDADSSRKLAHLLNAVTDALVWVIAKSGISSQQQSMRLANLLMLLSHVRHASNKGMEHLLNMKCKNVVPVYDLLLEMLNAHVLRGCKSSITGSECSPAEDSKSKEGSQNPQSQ

For the test, the target named is Estrogen receptor beta (Homo sapiens) (UniProt Q92731). Put plainly: qHTS assay to identify small molecule agonists of the estrogen receptor beta (ER-beta) signaling pathway (AID 1259377). The note with it: ER-beta-UAS-bla HEK293T, beta-lactamase FRET ratio, 16 h; series mostly up to 92.4 µM. The text has this:
U.S. Tox21 Program National Center for Advancing Translational Sciences [NCATS] NIH Chemical Genomics Center [NCGC] U.S. Environmental Protection Agency [EPA] National Institutes of Environmental Health Sciences [NIEHS] National Toxicology Program [NTP] U.S. Food and Drug Administration [FDA] Tox21 Assay Overview: Estrogen receptor (ER), a nuclear hormone receptor, plays an important role in development, metabolic homeostasis and reproduction. Two subtypes of ER, ER-alpha and ER-beta, have similar expression patterns with some uniqueness in both types. Endocrine disrupting chemicals (EDCs) and their interactions with steroid hormone receptors like ER causes disruption of normal endocrine function. To identify the compounds that activate ER signaling, an ER beta-UAS-bla GripTite cell line (Life technologies, Madison, WI, USA) containing a beta-lactamase reporter gene under the control of an Upstream Activator Sequence (UAS) was used to screen Tox21 10K compound library.
Tox21 Assay Protocol Summary: ER-beta-UAS-bla HEK293T cells were dispensed at 2,000 cells/5 uL of assay medium containing 2% charcoal stripped FBS per well into black wall/clear-bottom 1536-well plates using a Multidrop Combi (ThermoFisher Scientific, Waltham, MA) dispenser. After the assay plates were incubated at a 37C and 5% CO2 for 6 hr, 23 nL of compounds dissolved in DMSO, positive controls or DMSO only was transferred to the assay plate by a Pintool station (Kalypsys, San Diego, CA). The plates were incubated at 37C and 5% CO2 for 16 hr. Then 1 uL of LiveBLAzerTM B/G FRET substrate was added using a BioRAPTR FRD (Flying Reagent Dispenser, Aurora Discovery, San Diego, CA). After the plates were incubated at room temperature for 2 hours, fluorescence intensity was measured by an Envision plate reader (PerkinElmer, Shelton, CT).
In general terms: qHTS replaces the single test concentration by a dilution series.
In the case of `O=C1NC2NC(=O)NC2N1` (stereo not given), the Potency result was “inactive”.

Regarding `CC(C)c1ccccc1O`, the Potency result is “inactive”.

As to `CC(=O)OC(C)c1ccccc1` (stereo not given), the Potency entry was “inactive”.

As to `C=C(C)C(=O)OC1CC(C)CC(C)(C)C1` (stereo not given), the Potency entry was “inactive”.

On to `COc1ccc(N=Nc2cc(C)c(N=Nc3ccc(S(=O)(=O)O)cc3)cc2OC)cc1`, for which the Potency result was “inactive”.

In the case of `CC(C)C(=O)c1ccccc1`, the Potency result was “inactive”.

As for `C=CCOCC(O)CCl` (stereo not given), the Potency result is “inactive”.

In the case of `CCCCCC1CCCC(=O)O1` (stereo not given), the Potency result was “inactive”.

In the case of `Cc1cccc(C(=O)O)c1[N+](=O)[O-]`, the Potency result is “inactive”.

Consider `CC1CCC(C(C)(C)S)C(=O)C1` (stereo not given), for which the Potency result was “inactive”.

Regarding `CC(C)CCCCCCOC(=O)C1CCCCC1C(=O)OCCCCCCC(C)C` (stereo not given), the Potency entry was “inactive”.

As for `O=C(/C=C/c1ccccc1)NCCO`, the Potency entry was “inactive”.

`C=C[C@@H](C)CCC=C(C)C`: the Potency entry was “inactive”.

Turning to `O=C(O)c1ccc(OCCN2CCCCC2)cc1`, the Potency result was “inactive”.

In the case of `O=CN1CCOCC1`, the Potency entry is “inactive”.

`CCc1nccnc1C`: the Potency entry is “inactive”.

As to `Cc1ccc2c(c1)c1c3n2CCNC3CCC1` (stereo not given), the Potency result is “inactive”.

As to `CCCCCCCCCCCCOC(C)=O`, the Potency entry is “inactive”.

Consider `CCOc1ccc(NC(=O)OC(C)C)cc1OCC`, for which the Potency result is “inactive”.

Turning to `BrC/C=C/CBr`, the activation was 0.425% [at 19 µM].

Consider `CCCCCCCCCOCC1CO1` (stereo not given), for which the Potency result is “inactive”.

Consider `CNC(=O)NC`, for which the Potency entry is “inactive”.

With `Cc1c(C(C)C)c(=O)n(-c2ccccc2)n1C`, the Potency result was “inactive”.

For the molecule `C1CCN2C[C@@H]3C[C@@H](CN4CCCC[C@@H]34)[C@H]2C1`, the Potency entry is “inactive”.

`NC(=O)NC(=O)Cc1ccccc1`: the Potency entry was “inactive”.

Take `Cc1cccc(Nc2ccncc2S(=O)(=O)NC(=O)NC(C)C)c1`: the Potency result is “inactive”.

For the molecule `CCOC(=O)OCC/C(SC(=O)OCC)=C(\C)N(C=O)Cc1cnc(C)nc1N`, the Potency result is “inactive”.

For the molecule `C=CCOc1c(Br)cc(Br)cc1Br`, the Potency result was “inactive”.

As for `C=CCOc1c(Br)cc(C(C)(C)c2cc(Br)c(OCC=C)c(Br)c2)cc1Br`, the Potency entry was “inactive”.

In the case of `C[CH2][Ge]([Cl])([CH2]C)[CH2]C`, the Potency result was “inactive”.

`CC(=O)c1ccc2c(c1)CCCC2`: the Potency result was “inactive”.

As to `CC1=CC[C@H](CC=O)C1(C)C`, the Potency entry was “inactive”.

`CCCCCC1Nc2cc(C(F)(F)F)c(S(N)(=O)=O)cc2S(=O)(=O)N1` (stereo not given): the Potency entry is “inactive”.

As to `CCNC(=O)/C=C/c1cccc(Br)c1`, the Potency entry is “inactive”.

Take `Cc1ccccc1C(=O)N1CC/C(=N\OS(=O)(=O)O)c2ccc(Cl)cc21`: the Potency entry was “inactive”.

On to `NC(Cc1c[nH]c2ccccc12)C(=O)O` (stereo not given), for which the Potency result was “inactive”.

`NS(=O)(=O)c1cc2c(cc1Cl)NC(C(Cl)Cl)NS2(=O)=O` (stereo not given): the Potency result was “inactive”.

On to `CCCC(C)CC` (stereo not given), for which the Potency entry was “inactive”.

For `CN(C)CCCNCCC#N`, the Potency result is “inactive”.

Regarding `O=S1(=O)CCCC1`, the Potency entry was “inactive”.
